Measurements from PubChem BioAssay AID1159580 (chemical genetic matrix, 2015).
Values joined by “and” are separate entries in the source; they are usually repeats but may differ in a detail not shown here. Equal entries are not always repeated. About 2,000 (36%) of roughly 5,500 compounds were called active. Roughly 18% stayed inconclusive and do not appear here. Rule as the data show it: active = normalized growth mostly below about 0.91 (no sharp cut-off); inconclusive = no clear call, values can overlap the other calls; inactive = mostly above about 0.92. Some of the results follow.

Assay: chemical genetic growth profiling, strain panel (AID 1159580);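 also: tested at 20 µM; growth read once vehicle control cultures reached saturation at 30 °C; 1 = growth at the plate median or of vehicle wells; lower values mean less growth of the strain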
Conditions: S. cerevisiae deletion strains, growth OD

Measured: normalized growth

CC1(C)C(=O)C=C[C@@]2(C)C1CC(=O)[C@]1(C)C2CC[C@@]2(C)[C@H](c3ccoc3)OC(=O)[C@H]3O[C@]321 (some centres undefined)
inactive: locus YAL021C, strain ccr4, stronger effect = lower value 1.02 | locus YAL026C, strain drs2, stronger effect = lower value 0.99 | locus YAL030W, strain snc1, stronger effect = lower value 0.981 | locus YBL061C, strain skt5, stronger effect = lower value 0.975 | locus YBR009C, strain hhf1, stronger effect = lower value 1.04 | locus YBR021W, strain FUR4, stronger effect = lower value 0.992 | locus YBR023C, strain chs3, stronger effect = lower value 0.991 | locus YBR171W, strain sec66, stronger effect = lower value 0.98 | locus YBR229C, strain ROT2, stronger effect = lower value 0.999 | locus YBR231C, strain swc5, stronger effect = lower value 1.03 | locus YBR279W, strain paf1, stronger effect = lower value 1.01 | locus YCL016C, strain dcc1, stronger effect = lower value 0.988 | locus YCL029C, strain bik1, stronger effect = lower value 1.02 | locus YCL061C, strain MRC1, stronger effect = lower value 0.988 | locus YCL069W, strain vba3, stronger effect = lower value 0.977 | locus YCR088W, strain abp1, stronger effect = lower value 0.998 | locus YDL005C, strain med2, stronger effect = lower value 0.977 | locus YDL035C, strain GPR1, stronger effect = lower value 0.99 | locus YDL040C, strain nat1, stronger effect = lower value 0.977 | locus YDL074C, strain BRE1, stronger effect = lower value 0.991 | locus YDL101C, strain DUN1, stronger effect = lower value 1.01 | locus YDL134C, strain PPH21, stronger effect = lower value 1.01 | locus YDL185W, strain tfp1, stronger effect = lower value 1.01 | locus YDL192W, strain arf1, stronger effect = lower value 1.01 | locus YDR001C, strain nth1, stronger effect = lower value 0.992 | locus YDR069C, strain doa4, stronger effect = lower value 0.949 | locus YDR101C, strain arx1, stronger effect = lower value 0.991 | locus YDR137W, strain rgp1, stronger effect = lower value 0.989 | locus YDR150W, strain NUM1, stronger effect = lower value 0.995 | locus YDR159W, strain sac3, stronger effect = lower value 1 | locus YDR162C, strain NBP2, stronger effect = lower value 0.962 | locus YDR195W, strain ref2 1.02 | locus YDR297W, strain sur2, stronger effect = lower value 0.994 | locus YDR318W, strain mcm21, stronger effect = lower value 1.01 | locus YDR334W, strain swr1, stronger effect = lower value 0.988 | locus YDR335W, strain msn5, stronger effect = lower value 0.994 | locus YDR388W, stronger effect = lower value 1.02 | locus YDR392W, strain spt3, stronger effect = lower value 0.925 | locus YDR502C, strain sam2, stronger effect = lower value 1.04 | locus YEL003W, strain gim4, stronger effect = lower value 0.975 | locus YEL037C, strain rad23, stronger effect = lower value 0.989 | locus YEL061C, strain CIN8 (second series), stronger effect = lower value 0.996 | locus YEL061C, strain CIN8, stronger effect = lower value 0.986 | locus YER015W, strain faa2, stronger effect = lower value 0.975 | locus YER016W, strain bim1, stronger effect = lower value 0.966 | locus YER110C, stronger effect = lower value 1.02 | locus YER111C, strain swi4, stronger effect = lower value 0.968 | locus YER155C, strain BEM2 (second series), stronger effect = lower value 1.04 | locus YER155C, strain BEM2, stronger effect = lower value 1 | locus YER167W, strain BCK2, stronger effect = lower value 0.986 | locus YFR010W, strain ubp6, stronger effect = lower value 1.02 | locus YGL078C, strain dbp3, stronger effect = lower value 1.02 | locus YGL086W, strain mad1, stronger effect = lower value 1.01 | locus YGL167C, strain pmr1, stronger effect = lower value 0.992 | locus YGL173C, strain kem1, stronger effect = lower value 1.01 | locus YGL227W, strain vid30, stronger effect = lower value 0.994 | locus YGL240W, strain doc1, stronger effect = lower value 1.06 | locus YGL248W, strain PDE1, stronger effect = lower value 1 | locus YGL253W, strain hxk2, stronger effect = lower value 0.981 | locus YGR135W, strain pre9, stronger effect = lower value 1.05 | locus YGR252W, strain gcn5, stronger effect = lower value 1.09 | locus YHR013C, strain ard1, stronger effect = lower value 0.964 | locus YHR027C, strain rpn1, stronger effect = lower value 0.995 | locus YHR030C, strain SLT2, stronger effect = lower value 0.988 and 0.992 | locus YHR079C, strain IRE1 (second series), stronger effect = lower value 1.01 | locus YHR079C, strain IRE1, stronger effect = lower value 0.987 | locus YHR094C, strain hxt1, stronger effect = lower value 1.02 | locus YHR129C, strain ARP1, stronger effect = lower value 0.988 | locus YHR142W, strain chs7, stronger effect = lower value 0.968 | locus YHR200W, strain rpn10, stronger effect = lower value 1.01 | locus YIL066C, strain RNR3, stronger effect = lower value 0.978 | locus YIL073C, strain SPO22, stronger effect = lower value 1.04 | locus YIL125W, strain kgd1, stronger effect = lower value 0.998 | locus YIR030C, strain dcg1, stronger effect = lower value 1.01 | locus YJL092W, strain hpr5, stronger effect = lower value 0.971 | locus YJL095W, strain BCK1 (second series), stronger effect = lower value 0.976 | locus YJL095W, strain BCK1, stronger effect = lower value 1 and 0.983 | locus YJL115W, strain asf1, stronger effect = lower value 0.983 | locus YJL129C, strain trk1, stronger effect = lower value 0.952 | locus YJL134W, strain LCB3, stronger effect = lower value 0.986 | locus YJL154C, strain vps35, stronger effect = lower value 0.978 | locus YJL164C, strain tpk1, stronger effect = lower value 0.985 | locus YJL166W, strain qcr8, stronger effect = lower value 1 | locus YJL168C, strain set2, stronger effect = lower value 1 | locus YJL187C, strain SWE1 (second series), stronger effect = lower value 1.02 | locus YJR066W, strain TOR1, stronger effect = lower value 0.927 | locus YJR075W, strain HOC1, stronger effect = lower value 0.995 | locus YKL009W, strain mrt4, stronger effect = lower value 1 | locus YKL068W, stronger effect = lower value 1 | locus YKL085W, strain MDH1 (second series), stronger effect = lower value 0.992 | locus YKL085W, strain MDH1, stronger effect = lower value 0.992 | locus YKL160W, strain elf1, stronger effect = lower value 0.976 | locus YKL190W, strain CNB1, stronger effect = lower value 0.997 | locus YKR001C, strain vps1, stronger effect = lower value 1.03 | locus YKR026C, strain gcn3, stronger effect = lower value 0.998 | locus YKR091W, strain srl3, stronger effect = lower value 0.974 | locus YLL001W, strain dnm1, stronger effect = lower value 1 | locus YLL026W, stronger effect = lower value 0.997 | locus YLL041C, strain sdh2, stronger effect = lower value 0.982 | locus YLR027C, strain aat2, stronger effect = lower value 1 | locus YLR039C, strain RIC1, stronger effect = lower value 0.886 | locus YLR058C, strain SHM2, stronger effect = lower value 0.996 | locus YLR102C, strain apc9, stronger effect = lower value 1.01 | locus YLR113W, strain HOG1, stronger effect = lower value 1.01 | locus YLR221C, strain rsa3, stronger effect = lower value 1.04 | locus YLR258W, strain gsy2, stronger effect = lower value 0.976 | locus YLR262C, strain YPT6 (second series), stronger effect = lower value 0.972 | locus YLR262C, strain YPT6, stronger effect = lower value 0.897 | locus YLR268W, strain sec22, stronger effect = lower value 0.982 | locus YLR320W, strain mms22, stronger effect = lower value 1.02 | locus YLR330W, strain CHS5, stronger effect = lower value 0.994 | locus YLR342W, strain FKS1 (second series), stronger effect = lower value 0.982 | locus YLR342W, strain FKS1, stronger effect = lower value 0.98 | locus YLR357W, strain rsc2, stronger effect = lower value 0.941 | locus YLR370C, strain arc18, stronger effect = lower value 0.99 | locus YLR371W, strain rom2, stronger effect = lower value 0.998 | locus YLR384C, strain iki3, stronger effect = lower value 0.987 | locus YLR418C, strain cdc73, stronger effect = lower value 1.04 | locus YML016C, strain PPZ1, stronger effect = lower value 0.984 | locus YML032C, strain rad52, stronger effect = lower value 1.02 | locus YML120C, strain ndi1, stronger effect = lower value 0.988 | locus YML124C, strain tub3, stronger effect = lower value 1.01 | locus YMR058W, strain fet3, stronger effect = lower value 1 | locus YMR078C, strain ctf18, stronger effect = lower value 1.01 | locus YMR125W, strain sto1, stronger effect = lower value 0.973 | locus YMR129W, stronger effect = lower value 0.971 | locus YMR205C, strain PFK2, stronger effect = lower value 1.04 | locus YMR223W, strain ubp8, stronger effect = lower value 1.01 | locus YMR231W, strain pep5, stronger effect = lower value 0.982 | locus YMR307W, strain GAS1, stronger effect = lower value 0.868 | locus YNL067W, strain RPL9B, stronger effect = lower value 1.01 | locus YNL071W, strain lat1, stronger effect = lower value 1 | locus YNL128W, strain TEP1, stronger effect = lower value 0.978 | locus YNL183C, strain NPR1, stronger effect = lower value 0.931 | locus YNL209W, strain ssb2, stronger effect = lower value 0.989 | locus YNL233W, strain BNI4, stronger effect = lower value 0.987 | locus YNL248C, strain rpa49, stronger effect = lower value 0.93 | locus YNL250W, strain rad50, stronger effect = lower value 1.03 | locus YNL271C, strain bni1, stronger effect = lower value 1 | locus YNL298W, strain CLA4, stronger effect = lower value 1.03 | locus YNL307C, strain MCK1, stronger effect = lower value 1 | locus YNL322C, strain KRE1 (second series), stronger effect = lower value 0.958 | locus YNR049C, strain mso1, stronger effect = lower value 0.952 | locus YNR052C, strain pop2, stronger effect = lower value 1.03 | locus YOL006C, strain TOP1, stronger effect = lower value 0.987 | locus YOL012C, strain htz1 1.38 | locus YOL147C, strain pex11, stronger effect = lower value 1.01 | locus YOR001W, strain rrp6, stronger effect = lower value 1 | locus YOR061W, strain CKA2, stronger effect = lower value 0.991 | locus YOR069W, strain VPS5, stronger effect = lower value 0.995 | locus YOR070C, strain gyp1, stronger effect = lower value 0.995 | locus YOR080W, strain dia2, stronger effect = lower value 0.986 | locus YOR083W, strain WHI5, stronger effect = lower value 0.907 | locus YOR106W, strain vam3, stronger effect = lower value 0.955 | locus YOR136W, strain idh2, stronger effect = lower value 1.01 | locus YOR144C, strain elg1, stronger effect = lower value 1.01 | locus YOR184W, strain ser1, stronger effect = lower value 0.974 | locus YOR231W, strain MKK1, stronger effect = lower value 0.983 | locus YOR265W, strain rbl2, stronger effect = lower value 0.984 | locus YOR270C, strain vph1, stronger effect = lower value 0.993 | locus YOR290C, strain snf2, stronger effect = lower value 0.976 | locus YOR316C, strain cot1, stronger effect = lower value 1.01 | locus YPL051W, strain arl3, stronger effect = lower value 1 | locus YPL055C, strain LGE1, stronger effect = lower value 1 | locus YPL078C, strain atp4, stronger effect = lower value 0.976 | locus YPL106C, strain sse1, stronger effect = lower value 0.986 | locus YPL240C, strain hsp82, stronger effect = lower value 0.996 | locus YPL241C, strain CIN2, stronger effect = lower value 0.987 | locus YPL256C, strain CLN2, stronger effect = lower value 0.987 | locus YPR119W, strain clb2, stronger effect = lower value 1.01 | locus YPR141C, strain kar3, stronger effect = lower value 1 | locus YPR163C, strain tif3, stronger effect = lower value 1.01 | locus YPR167C, strain met16, stronger effect = lower value 1.01 | strain wtn01, stronger effect = lower value 1
